# Reference: PubChem BioAssay
# The source made the active and inactive calls.
# Assays:
# [1] = optical density shifts of acrAB sulA E. coli – strain DRC41, OD650, 48 h, E. coli filamentation inducer project, primary screen (AID 1152); conditions: higher = more signal, called active from +8 up or from −8 down;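 note: E. coli MC1000 strain DRC41 lacking acrAB efflux pump and sulA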
# [2] = probe aLefty1 binding on compound microarray – biochemical, small-molecule microarray, 635/667 nm fluorescence, primary screen (AID 1153); conditions: higher = more signal;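 note: score merges spot fluorescence with signal-to-noise ratio from the scanned slide images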
# [3] = plasmodial surface anion channel blockers, osmotic lysis – cell-based, P. falciparum Indochina, OD700, 1 h, primary screen (AID 1154); conditions: P. falciparum Indochina infected RBC osmotic lysis, higher = more signal, called active from +8 up or from −8 down
# [4] = plasmodial surface anion channel blockers, osmotic lysis – cell-based, P. falciparum Indochina, OD700, 2 h, primary screen (AID 1155);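 note: lysis reports solute entry through the parasite surface anion channel PSAC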; conditions: P. falciparum Indochina infected erythrocytes, higher = more signal, called active from +8 up or from −8 down
# [5] = changes in parasitized red cell lysis, either direction – P. falciparum Indochina, OD700, 3 h, PSAC antagonist project, primary screen (AID 1156); conditions: P. falciparum-infected erythrocytes, osmotic lysis, higher = more signal, called active from +8 up or from −8 down
# [6] = plasmodial surface anion channel blockers, osmotic lysis – cell-based, P. falciparum Indochina, OD700, 18 h, primary screen (AID 1157); conditions: P. falciparum Indochina infected erythrocytes, osmotic lysis OD700, 18 h; higher = more signal, called active from +8 up or from −8 down
# [7] = S6 kinase pathway phospho-S6 level changes – cell-based, A549, cytoblot, luminescence, serum-stimulated, primary screen (AID 1158); conditions: 5 h, higher = more signal;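 note: serum-stimulated A549 lung adenocarcinoma cells; signal is phosphorylated S6 detected by cytoblot immunostaining with HRP secondary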
# [8] = target: NADPH oxidase 2 (Homo sapiens) (UniProt P04839); test: compounds shifting NOX2 Amplex Red fluorescence – cell-based, HEK293-NOX2, PMA-stimulated, NOX inhibitor project, primary screen (AID 1159); conditions: 45 min, higher = more signal, called active from +8 up or from −8 down; note: test concentration not given here
# Sequence of NADPH oxidase 2 (Homo sapiens) (P04839 whole entry, looked up): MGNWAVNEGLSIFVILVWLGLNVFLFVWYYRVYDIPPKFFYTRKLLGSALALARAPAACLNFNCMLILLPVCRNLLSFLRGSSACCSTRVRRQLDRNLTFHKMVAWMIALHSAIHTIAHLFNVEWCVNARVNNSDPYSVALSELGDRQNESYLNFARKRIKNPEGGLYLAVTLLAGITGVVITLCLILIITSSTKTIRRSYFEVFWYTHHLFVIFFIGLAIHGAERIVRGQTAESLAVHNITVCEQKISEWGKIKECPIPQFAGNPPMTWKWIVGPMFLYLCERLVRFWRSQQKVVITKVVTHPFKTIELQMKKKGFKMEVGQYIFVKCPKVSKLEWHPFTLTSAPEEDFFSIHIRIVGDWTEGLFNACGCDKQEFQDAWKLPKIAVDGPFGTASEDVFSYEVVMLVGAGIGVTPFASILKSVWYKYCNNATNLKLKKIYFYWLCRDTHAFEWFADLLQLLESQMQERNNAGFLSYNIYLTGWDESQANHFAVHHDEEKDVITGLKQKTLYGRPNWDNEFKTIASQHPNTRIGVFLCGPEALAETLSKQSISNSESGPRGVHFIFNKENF
# [9] = target: NADPH oxidase 4 (Homo sapiens) (UniProt Q9NPH5); test: compounds shifting NOX4 Amplex Red fluorescence – cell-based, HEK293-NOX4, tetracycline-induced, NOX inhibitor project, primary screen (AID 1160); conditions: HEK293-NOX4, Amplex Red H2O2 fluorescence, 45 min; higher = more signal, called active from +8 up or from −8 down
# Sequence of NADPH oxidase 4 (Homo sapiens) (Q9NPH5 whole entry, looked up): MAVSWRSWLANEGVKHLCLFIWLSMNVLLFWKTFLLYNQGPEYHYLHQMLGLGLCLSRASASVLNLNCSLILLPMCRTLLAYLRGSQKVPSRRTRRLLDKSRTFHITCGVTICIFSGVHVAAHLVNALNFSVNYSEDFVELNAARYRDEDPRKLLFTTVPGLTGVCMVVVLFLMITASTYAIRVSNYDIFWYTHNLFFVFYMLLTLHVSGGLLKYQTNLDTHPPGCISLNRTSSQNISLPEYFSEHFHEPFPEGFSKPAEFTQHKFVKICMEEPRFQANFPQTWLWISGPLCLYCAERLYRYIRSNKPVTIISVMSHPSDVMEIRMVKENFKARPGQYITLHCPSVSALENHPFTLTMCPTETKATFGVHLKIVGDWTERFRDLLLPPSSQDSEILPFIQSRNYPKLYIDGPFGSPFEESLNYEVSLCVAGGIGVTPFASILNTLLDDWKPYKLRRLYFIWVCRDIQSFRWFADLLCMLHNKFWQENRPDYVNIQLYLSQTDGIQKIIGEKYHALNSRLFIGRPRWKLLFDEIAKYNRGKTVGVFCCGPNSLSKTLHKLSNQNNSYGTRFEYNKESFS
# [10] = target: NADPH oxidase 5 (Homo sapiens) (UniProt Q96PH1); test: compounds shifting NOX5 Amplex Red fluorescence – cell-based, HEK293-NOX5, NOX inhibitor project, primary screen (AID 1161); conditions: HEK293-NOX5, ionomycin, 45 min, higher = more signal
# Sequence of NADPH oxidase 5 (Homo sapiens) (Q96PH1 whole entry, looked up): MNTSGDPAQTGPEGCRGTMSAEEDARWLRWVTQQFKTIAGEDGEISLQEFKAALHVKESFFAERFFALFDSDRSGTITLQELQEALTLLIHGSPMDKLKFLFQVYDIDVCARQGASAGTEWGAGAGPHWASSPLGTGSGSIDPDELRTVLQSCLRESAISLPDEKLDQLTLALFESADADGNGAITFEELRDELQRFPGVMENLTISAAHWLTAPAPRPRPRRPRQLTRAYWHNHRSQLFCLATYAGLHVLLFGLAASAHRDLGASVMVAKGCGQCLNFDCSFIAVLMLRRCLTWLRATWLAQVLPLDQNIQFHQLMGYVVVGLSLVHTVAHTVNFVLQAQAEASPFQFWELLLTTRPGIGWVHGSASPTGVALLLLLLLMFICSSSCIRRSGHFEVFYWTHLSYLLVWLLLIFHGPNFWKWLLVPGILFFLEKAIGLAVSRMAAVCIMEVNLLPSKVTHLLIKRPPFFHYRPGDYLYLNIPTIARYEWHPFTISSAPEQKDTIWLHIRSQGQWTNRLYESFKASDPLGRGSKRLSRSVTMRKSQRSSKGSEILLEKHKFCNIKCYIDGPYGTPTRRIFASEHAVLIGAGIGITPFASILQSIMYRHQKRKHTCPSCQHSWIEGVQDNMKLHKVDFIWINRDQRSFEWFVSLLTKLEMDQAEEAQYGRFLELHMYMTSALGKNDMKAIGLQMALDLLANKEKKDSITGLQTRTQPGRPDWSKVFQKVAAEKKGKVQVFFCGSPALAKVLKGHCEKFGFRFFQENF
# [11] = compound effects on lung adenocarcinoma cell viability – A549, calcein-AM fluorescence, 48 h, basal, profiling panel (AID 1162); conditions: higher = more signal; note: test concentration not given here
# [12] = compound effects on differentiated 3T3-L1 adipocyte viability – cell-based, 3T3-L1 adipocytes, calcein-AM fluorescence, 48 h, basal, profiling panel (AID 1163); conditions: 3T3-L1 adipocytes viability, higher = more signal; note: test concentration not given here
# [13] = compound effects on hepatocellular carcinoma cell viability – HepG2, calcein-AM fluorescence, 48 h, basal, profiling panel (AID 1164); conditions: higher = more signal; note: test concentration not given here
# [14] = compound effects on multiple myeloma cell viability – MM1S, calcein-AM fluorescence, 48 h, basal, profiling panel (AID 1165); conditions: higher = more signal; note: test concentration not given here
# [15] = calcein-AM signal in unstimulated myeloma cells – cell-based, calcein-AM fluorescence, 48 h, PK04 Diversity Set, profiling panel (AID 1166); conditions: RPMI8226 myeloma viability, higher = more signal;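 note: cells grown under basal conditions without added stimulus; test concentration not given here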
# [16] = JC-1 mitochondrial signal, unstimulated HepG2 cells – cell-based, JC-1 fluorescence, 24 h, 100 nL compound, profiling panel (AID 1167); conditions: HepG2 mitochondrial potential, higher = more signal; note: test concentration not given here
# [17] = JC-1 mitochondrial signal, unstimulated adipocytes – cell-based, JC-1 fluorescence, 3T3-L1 adipocytes, 24 h, 100 nL compound, profiling panel (AID 1168); conditions: JC-1 mitochondrial fluorescence, higher = more signal, called active from +8 up or from −8 down; note: test concentration not given here
# [18] = JC-1 mitochondrial signal, unstimulated myeloma cells – cell-based, JC-1 fluorescence, RPMI8226, 24 h, 100 nL compound, profiling panel (AID 1169); conditions: JC-1 mitochondrial potential fluorescence, higher = more signal; note: test concentration not given here
# [19] = JC-1 mitochondrial signal, unstimulated MM1S myeloma – cell-based, JC-1 fluorescence, 24 h, 100 nL compound, profiling panel (AID 1170); conditions: MM1S mitochondrial potential, higher = more signal; note: test concentration not given here
# [20] = resazurin metabolic signal in A549 cells – cell-based, resazurin fluorescence, 24 h, PK04 Diversity Set, profiling panel (AID 1171); conditions: A549 viability, higher = more signal, called active from +8 up or from −8 down; note: test concentration not given here
Compound,z-score [1],composite z-score [2],z-score [3],z-score [4],z-score [5],z-score [6],z-score [7],z-score [8],z-score [9],z-score [10],z-score [11],z-score [12],z-score [13],z-score [14],z-score [15],z-score [16],z-score [17],z-score [18],z-score [19],z-score [20]
C=C(/C(=C/C[C@@H](OC(=O)c1ccncc1)c1ccc(CO)o1)c1cc(C(=O)OC)ccc1OC)C(C)C,0.694 (inactive),0.107,6.4 (inactive),1.47 (inactive),2.63 (inactive),0.529 (inactive),0.57,-0.0543 (inactive),-0.699 (inactive),-0.86,0.621,-0.619,0.486,-2.99,-2.18,0.654,-0.369 (inactive),-0.688,-1.97,-0.0675 (inactive)
O=C1C2C=CC(C(O)c3ccc(Br)cc3)N(n3cnnc3)C2C(=O)N1Cc1ccccc1 (stereo not given),-2.21 (inactive),0.152,0.922 (inactive),1.16 (inactive),0.107 (inactive),0.756 (inactive),-0.738,0.101 (inactive),2.59 (inactive),0.964,-1.71,-1,-3.58,-0.496,-3.99,-0.422,0.633 (inactive),-0.212,0.00374,0.0637 (inactive)
COC(=O)C(CC#Cc1ccc2c(c1)[C@]1(C(=O)N2)[C@H](C(=O)N2CCCCCCC2)[C@H]2C(=O)O[C@H](c3ccccc3)[C@H](c3ccccc3)N2[C@@H]1c1ccccc1OCCO)C(=O)OC,-0.984 (inactive),3.08,1.49 (inactive),0.918 (inactive),0.573 (inactive),0.417 (inactive),-0.0756,0.445 (inactive),0.262 (inactive),1.22,-0.65,0.091,0.491,-0.216,-0.421,0.0896,1.09 (inactive),-0.835,-1.33,0.901 (inactive)
C=C(C(=O)CC[C@@H](OC(C)=O)c1ccc(OCCO)cc1)C(C)C,0.0045 (inactive),-0.142,3.04 (inactive),0.584 (inactive),0.652 (inactive),0.332 (inactive),-0.579,-1.37 (inactive),-1.21 (inactive),-1.77,-0.382,-0.0315,0.185,-1.06,0.16,-0.637,-0.191 (inactive),0.0885,0.109,-0.222 (inactive)
[N-]=[N+]=NCc1ccccc1[C@@H]1OC(c2ccc(OCCCO)cc2)=N[C@]1(Cc1ccccc1)C(=O)O,-0.235 (inactive),0.0429,15.6 (active),2.07 (inactive),-0.143 (inactive),0.786 (inactive),-0.117,0.174 (inactive),1.1 (inactive),1.74,0.211,0.333,0.865,0.229,-0.767,-0.00992,-1.01 (inactive),-0.0434,-0.969,0.45 (inactive)
O=c1cccc(-c2ccc3ccccc3c2)o1,0.62 (inactive),-0.0035,25.4 (active),10 (active),-1.71 (inactive),1.1 (inactive),-0.38,-0.415 (inactive),-4.41 (inactive),-1.19,-0.996,-0.696,-0.644,-0.332,-0.406,-1.31,0.529 (inactive),0.463,-0.288,-0.223 (inactive)
COCCOC(=O)N1C(=O)[C@@]2(c3cc(C#Cc4ccc(OC)cc4)ccc31)[C@H](c1ccc(OCCO)cc1)N1[C@H](c3ccccc3)[C@H](c3ccccc3)OC(=O)[C@H]1[C@@H]2C(=O)N1CCc2cc(OC)c(OC)cc2C1,2.55 (inactive),0.212,4.14 (inactive),1.8 (inactive),-0.867 (inactive),0.608 (inactive),1.02,0.576 (inactive),0.459 (inactive),1.27,0.618,0.979,0.156,0.427,0.959,-0.343,2.92 (inactive),-0.322,-1.24,0.216 (inactive)
O=C(CS)NCCCCCCNC(=O)[C@H]1C[C@H]2C(=O)N3CCC[C@H]3C(=O)N2[C@H]1c1ccc(O)cc1,-0.827 (inactive),0.157,3.99 (inactive),0.776 (inactive),-1.85 (inactive),0.179 (inactive),-0.126,1.05 (inactive),0.241 (inactive),0.247,-0.683,0.646,0.0725,-0.213,1.07,-1.12,-0.0423 (inactive),-0.0782,-0.419,0.985 (inactive)
Cc1ccc(S[C@]2(C(=O)NCCCN(C)C)CC(=O)N(C(C)C)[C@@H]2c2ccc(CO)cc2I)cc1,0.997 (inactive),0.264,6.19 (inactive),-0.185 (inactive),1.38 (inactive),0.277 (inactive),-0.265,0.347 (inactive),-0.675 (inactive),2.17,2.16,-0.054,0.498,-3.07,-1.37,2.47,1.06 (inactive),-0.423,-2.32,0.505 (inactive)
O=C1O[C@@H](c2ccccc2)[C@@H](c2ccccc2)N2[C@@H](c3ccc(O)cc3)[C@]3(C(=O)Nc4ccc(C#CCCO)cc43)[C@@H](C(=O)N3CCCCCCC3)[C@H]12,-0.681 (inactive),2.4,1.27 (inactive),0.654 (inactive),-0.69 (inactive),0.541 (inactive),-0.364,1.15 (inactive),0.277 (inactive),1.47,0.498,0.93,-0.284,0.59,-1.24,-1.06,-0.585 (inactive),-0.185,0.129,0.254 (inactive)
NC(=O)[C@@]1(CCS(=O)(=O)c2ccccc2)N=C(c2ccc(OCCCO)cc2)O[C@H]1c1ccccc1,1.24 (inactive),0.254,19.7 (active),2.48 (inactive),1.4 (inactive),-0.898 (inactive),2.09,-3.88 (inactive),-1.85 (inactive),-1.61,-0.291,0.957,-1.94,0.614,-1.13,-0.209,-0.219 (inactive),0.634,-0.659,0.798 (inactive)
CC(=O)NCCCC[C@@H]1NC(=O)[C@@H]2C[C@H](C(=O)NCCCCCC[N+](C)(C)C)[C@H](c3cccc(OCCO)c3)N2C1=O,0.0924 (inactive),0.156,2.99 (inactive),0.591 (inactive),-0.956 (inactive),0.325 (inactive),-0.507,1.09 (inactive),0.91 (inactive),0.593,-0.339,-0.547,-0.231,-0.241,0.397,-1.51,-0.0349 (inactive),0.226,-0.12,0.481 (inactive)
C=CCCN(CC#C[C@H]1Oc2ccccc2S(=O)(=O)N2CCC[C@@H]12)S(=O)(=O)c1ccc(C)cc1,-1.88 (inactive),0.0443,3.75 (inactive),0.451 (inactive),0.123 (inactive),0.182 (inactive),-0.23,0.744 (inactive),-1.54 (inactive),-0.909,0.436,-0.257,-0.383,-3.21,-1.77,0.825,-0.184 (inactive),-0.972,-1.5,0.967 (inactive)
CCN(CC)c1ccc(N2CC=CC34O[C@@H]5/C=C\CCC(C)OC(=O)C5[C@H]3C(=O)N(CCCCCCO)[C@@H]4C2=O)cc1 (stereo not given in full),0.699 (inactive),-0.464,-0.37 (inactive),0.0486 (inactive),-0.383 (inactive),0.33 (inactive),1.35,-0.315 (inactive),-0.0195 (inactive),0.813,1.21,-1.09,0.674,1.57,0.153,1.25,-1.02 (inactive),0.0282,0.846,0.606 (inactive)
COc1c(C)cc(-c2cc3c(c(-c4ccccc4)n2)[Si](C(C)C)(C(C)C)O[C@H]3c2ccccc2)cc1C,-1.11 (inactive),0.176,0.481 (inactive),-0.129 (inactive),-0.561 (inactive),0.284 (inactive),0.291,-1.36 (inactive),0.788 (inactive),-0.334,-0.77,-0.11,-0.0094,-0.521,-1.98,-1.21,-1 (inactive),-0.016,-0.198,-0.0824 (inactive)
CO[C@H]1O[C@H](CO)[C@@H](OC(=O)Nc2ccc(C(F)(F)F)cc2)[C@H](OC(=O)Nc2ccccc2)[C@@H]1OC(=O)Nc1ccccc1,-0.744 (inactive),-0.407,7.34 (inactive),1.01 (inactive),-0.886 (inactive),0.863 (inactive),-0.143,0.179 (inactive),-0.513 (inactive),-0.468,-0.902,-0.133,-1.28,-2.72,-2.84,-0.901,-1.47 (inactive),-0.828,0.469,-0.0537 (inactive)
COCC1C2CC[C@H]3C(OCc4ccc(F)cc4C(F)(F)F)OC[C@]4(C)[C@H]3C2=C(CN4C(=O)OC(C)(C)C)[C@H](C)C1COC (stereo not given in full),-1.06 (inactive),0.891,2.63 (inactive),-0.298 (inactive),0.16 (inactive),-0.998 (inactive),2.03,-0.834 (inactive),-0.934 (inactive),-3.41,-0.201,-0.511,0.922,-2.86,-3.14,1.53,-0.453 (inactive),-0.507,-1.42,-0.546 (inactive)
C=CC[C@@]1(C(=O)NCc2ccccc2)N=C(c2ccc(OCCCO)cc2)O[C@@H]1c1ccccc1CN=[N+]=[N-],-1.52 (inactive),0.791,24 (active),8.62 (active),2.14 (inactive),1.15 (inactive),-0.387,-1.15 (inactive),-0.499 (inactive),0.694,-0.651,0.115,-1.09,-1.84,-3,-0.675,-1.85 (inactive),-0.979,-0.975,-1.23 (inactive)
